# Screening results from PubChem BioAssay.
# rTrxR1 inhibitor: qHTS Assay for Inhibitors of Mammalian Selenoprotein Thioredoxin Reductase 1 (TrxR1): qHTS. recombinant rTrxR1, NADPH fluorescence consumption, selenite substrate. Potency, µM (titrated, usually from 114 µM), inactives show at the highest dose activity change, negative = inhibition, usual class: inhibitors. 1% of 390,000 active. AID 588453, 2011; further: nearly all actives have a fitted effect of over 65% in size
#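 Rat TrxR1 (90 nM in the dispensed reagent) was pre-reduced with 400 uM NADPH for 5 min at room temperature, then incubated with compound for 15 min. After 400 uM selenite was added, NADPH fluorescence (Ex 340/Em 450 nm) was followed for 8 min.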
# USP2a block: qHTS Assay for Inhibitors of Ubiquitin-specific Protease USP2a Using CHOP2 as the Reporter; Ubiquitin carboxyl-terminal hydrolase 2 (Homo sapiens), O75604; USP2 core, Ub-CHOP2 coupled fluorogenic reporter, 485/531; Potency, µM (doses to about 38.3 µM), for inactives: top-dose activity change, negative = inhibition, most hits filed as inhibitors; 0.01% of 330,000 active; AID 463254, 2010;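 further: plate controls were DMSO wells for no effect and full inhibition by NEM control for full effect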
#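 Deubiquitinase activity read as fluorescence (485/531 nm) after Ub-CHOP2 cleavage activates the enterokinase reporter on its substrate; USP2 core 10nM, Ub-CHOP2 and substrate 25nM each, 30min compound preincubation then 60min RT; data normalized to NEM, curves fitted.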
# GALK inh: qHTS Assay for Inhibitors of Human Galactokinase (GALK) | P51570 | Purified GALK, Kinase-Glo residual ATP luminescence | Potency, µM (doses to about 57.5 µM), inactives show at the top dose activity change, negative = inhibition, actives largely listed as inhibitors | 0.007% of 270,000 active
#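 ATP-depletion format; final 35 uM ATP, 100 uM D-galactose, 5 nM enzyme; pH 8.0 HEPES/Mg2+ buffer; 60 min RT; luminescence read 10 min after detection reagent.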
# RGS4 inh: Inhibitors of Regulator of G Protein Signaling (RGS) 4: qHTS | Transcreener GDP fluorescence polarization, RGS4-accelerated GTP hydrolysis | Potency, µM (doses to about 114 µM), for inactives: top-dose activity change, negative = inhibition, usual class: inhibitors | 0.039% of 390,000 active | AID 504845, 2011; further: nearly all actives have a fitted effect of over 75% in size
# Target sequence (P49798 whole entry, looked up): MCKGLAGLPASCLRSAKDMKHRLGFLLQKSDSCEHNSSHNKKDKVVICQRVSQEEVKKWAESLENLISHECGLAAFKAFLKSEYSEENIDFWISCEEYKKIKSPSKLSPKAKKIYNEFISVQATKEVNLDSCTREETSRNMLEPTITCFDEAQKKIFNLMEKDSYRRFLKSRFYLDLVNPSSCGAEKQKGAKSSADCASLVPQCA
#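 MLSMR compounds (23 nl, pin-transferred) preincubated 10 min at room temperature with a 500nM (2x) first reagent, then RGS4 at 900nM (2x) plus Transcreener GDP mix added; fluorescence polarization (620/688 nm) read before and after 90 min at 30 °C.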
# Eya2 inh: qHTS Assay for Inhibitors of the Phosphatase Activity of Eya2; Protein phosphatase EYA2 (Homo sapiens), O00167; recombinant Eya2, OMFP fluorescence dephosphorylation (OMFP is methylfluorescein phosphate); Potency, µM (series often up to 76.9 µM), for inactives: top-dose activity, negative = inhibition, most hits filed as inhibitors; 0.006% of 330,000 active
# Target sequence (O00167 whole entry, looked up): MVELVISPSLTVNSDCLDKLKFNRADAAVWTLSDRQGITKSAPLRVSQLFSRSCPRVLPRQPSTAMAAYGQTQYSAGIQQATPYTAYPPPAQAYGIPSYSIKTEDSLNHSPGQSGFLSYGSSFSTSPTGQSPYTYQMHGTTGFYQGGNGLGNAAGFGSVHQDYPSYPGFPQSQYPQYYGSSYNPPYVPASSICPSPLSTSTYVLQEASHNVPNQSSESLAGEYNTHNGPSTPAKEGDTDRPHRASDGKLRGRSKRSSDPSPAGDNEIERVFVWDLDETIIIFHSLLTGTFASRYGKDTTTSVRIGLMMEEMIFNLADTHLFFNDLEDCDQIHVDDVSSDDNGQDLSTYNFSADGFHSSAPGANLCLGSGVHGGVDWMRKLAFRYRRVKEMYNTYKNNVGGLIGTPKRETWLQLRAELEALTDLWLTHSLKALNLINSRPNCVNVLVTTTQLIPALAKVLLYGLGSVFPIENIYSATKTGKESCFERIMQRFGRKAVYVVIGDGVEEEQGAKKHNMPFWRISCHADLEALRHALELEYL
#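 Eya2 protein (added as 0.2 uM solution) was preincubated with compound for 10 min at ambient temperature in 50 mM HEPES pH 7.5, 50 mM NaCl, 5 uM MgCl2, 0.05% BSA, 1 mM DTT. OMFP (added at 50 uM) then reacted 10 min; fluorescence read at 485/525 nm.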
# TrxR1 substrate: qHTS Assay for Substrates of Mammalian Selenoprotein Thioredoxin Reductase 1 (TrxR1): qHTS. purified TrxR1 substrate turnover, NADPH consumption readout. Potency, µM (highest dose often 114 µM), inactives show at the top dose activity change, negative = substrate turnover. 0.01% of 390,000 active; further: nearly all actives have a fitted effect of over 50% in size
#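 Rat TrxR1, dispensed at 90 nM, was prereduced with 400 uM NADPH (final) for 5 min at ~22 deg C, then incubated with compound 15 min before 400 uM selenite. A first-read NADPH fluorescence drop versus no-compound background flagged substrates.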
# Starred values were filed as active, the others as inactive; i = inactive; ? = inconclusive; . = not tested or not shown; ! = not confirmed by another sample; [ ] = remark or other dose. Compounds with a hit are over-represented: about 1% of the library has one in this group of screens. The call rests on the fitted dose curve; in most records, active means well fitted curve in the direction sought with a large enough effect; inconclusive means small, poorly fitted or top-dose-only effect, or another doubt; inactive means no such curve, though single readings can be large; an effect the other way counts as inactive or inconclusive. Unless noted, on the % scale 0 is the no-effect control and ±100 the full control effect; potency means the concentration at half of the fitted maximal effect.
SMILES,rTrxR1 inhibitor,USP2a block,GALK inh,RGS4 inh,Eya2 inh,TrxR1 substrate
Cc1ccccc1OCC(=O)NCC(=O)OCC(=O)c1ccc(Br)cc1,9%[0.0914 µM],.,.,-14%,.,7%
Cc1ccc(NC(=O)c2cc(N3C(=O)C=CC3=O)ccc2Cl)cc1C,3.2µM*,-8%,1%,?,-32%,-2%
CN(C)c1ccc(/C=C2\C(=O)/C(=C\c3ccc(N(C)C)cc3)c3ccccc32)cc1,6%,.,.,.,.,-12%
CO[C@H]1/C=C\O[C@@]2(C)Oc3c(C)c(O)c4c(O)c(c(C=NN5CCN(C6CCCC6)CC5)c(O)c4c3C2=O)NC(=O)C(C)=CC=C[C@H](C)[C@H](O)[C@@H](C)[C@@H](O)[C@@H](C)[C@H](OC(C)=O)[C@H]1C,-17%,.,.,.,.,-19%
COc1cccc(NC(=O)CN(C)CC(=O)NCc2ccc(F)cc2)c1,7%[2.29 µM],0%,.,7%,5%,8%[57.1 µM]
O=C(O)CCc1cccc2ccccc12,-33%,.,.,.,.,4%
CCCCCCCCCCCCCCCCCCc1ccc(C(=O)/C=C\C(=O)O)cc1,.,.,.,i,.,.
Cc1ccc(S(=O)(=O)N2CCOCC(=O)NCCOCCNC(=O)COCC2)cc1,-6%,-1%,1%,4%,1%[15.4 µM],-1%
COc1cccc(-c2cc(C(=O)N3CCN(C(=O)c4ccco4)CC3)on2)c1,79µM*,2%,-4%,7%[11.4 µM],6%,5%
Cc1cc(O)c(C(c2ccccc2)N2CCN(C)CC2)c(=O)n1Cc1ccco1 (stereo not drawn),8.9µM*,.,.,-20%,.,1%[57.1 µM]
COc1ccc(N2C(=O)CC(N3CCN(c4ccc(S(C)(=O)=O)cc4)CC3)C2=O)cc1 (stereo not drawn),16µM*,2%,1%,-15%,-11%,9%
O=C(C[N+]12CCCc3cccc(c31)CCC2)c1ccc(Cl)c2ccccc12,-5%,.,.,.,.,-8%
COc1ccc(-c2nc(CS(=O)CC(=O)NC3CCCCC3)c(C)o2)cc1OC (stereo not drawn),50µM*,4%,0%,0%[11.4 µM],0%,8%
CCOC(=O)N1C(=O)[C@](CC)(c2ccccc2)N1C(=O)OCC,3.2µM*,0%,.,-49%,-7%,1%
O=C(O)CNC(=O)c1ccc(OC(F)F)cc1,12%,1%,-1%,5%,-2%,9%
CC1=C(/C=C/C(C)=C/C=C/C(C)=C/C(=O)O)C(C)(C)CCC1,25µM*!,0%,-2%,?,4%,8%[57.1 µM]
O=C(Nc1cccc2ccccc12)c1cnn2c1NC(=C1CC1)C=C2C(F)F,16%,.,.,.,.,2%
COC(=O)C1=C(C)N(c2cccc(Cl)c2)C(=O)C1,?,4%,-3%,13%,-43%,4%
O=C(/C=C/c1ccco1)N(Cc1ccccc1F)C1CCS(=O)(=O)C1 (stereo not drawn),28µM*,3%,3%,-39%,-14%,-3%
Cc1nc(CNC(=O)CC2C(=O)NCCN2Cc2ccoc2)nc2c1CCCC2 (stereo not drawn),50µM*,-3%,4%,-39%,0%,5%
Cc1cc(/C=C/c2ccnc3ccccc23)ccc1N(C)C,-8%,.,.,.,.,-11%
CCOC(=O)CNCCC(=O)c1ccc(Br)cc1,0.28µM*,0%,.,-48%,4%,-3%
COc1ccccc1NC(=O)Cc1csc(NC(=S)Nc2ccc(C)cc2)n1,8.9µM*,-1%,-6%,-16%,0%,4%[57.1 µM]
COc1cc(/C=C/c2cncc(/C=C/c3cc(OC)c(OC)c(OC)c3)c2)cc(OC)c1OC,13%,.,.,.,.,-2%
C[C@@H]1CN([C@H](C)CO)C(=O)c2cc(NC(=O)c3ccncc3)ccc2O[C@@H]1CN(C)C(=O)Nc1ccccc1,71µM*,1%,.,-7%,22%,1%
SMILES,rTrxR1 inhibitor,USP2a block,GALK inh,RGS4 inh,Eya2 inh,TrxR1 substrate
COc1ccc(S(=O)(=O)NCC(c2ccco2)S(=O)(=O)c2cccs2)cc1C (stereo not drawn),?,.,.,-26%,.,2%[57.1 µM]
O=C(NCCN1CCCC1)c1ccccc1Cl,17%,2%,4%,20%,1%,1%
COc1ccc2nc(Sc3c([N+](=O)[O-])nc(C)n3Cc3ccccc3)[nH]c2c1,7.1µM*,-1%,0%,6%,-2%,-12%
COc1ccc(C#Cc2c(-c3ccccc3)n(-c3ccccc3)c3ccc(CO)cc23)cc1,35µM*,2%,.,13%,-12%,128%
O=C(C[n+]1ccccc1Br)c1ccc(O)c(O)c1,-20%,.,.,.,.,-21%
COc1ccc(C(C)=O)cc1COC(=O)c1ccc(S(=O)(=O)N(C)C)cc1,45µM*,2%,-2%,-51%,-4%,5%
COc1ccccc1Nc1c2c(nc3ccc(NC(=O)c4ccc(N(C)C)cc4)cc13)CCCC2,14%,.,.,-27%,.,-2%
COc1ccc(C(=O)CCS(=O)(=O)c2ccc(F)cc2)cc1OC,.,3%,0%,.,-21%,.
O=C(C[n+]1c(Cl)ccc2ccccc21)c1ccc2ccccc2c1,-18%,.,.,.,.,-4%
COc1ccc(C(=O)CCN2CCc3cc(OC)c(OC)cc3C2)cc1,0.89µM*,11%,-4%,?,?,-5%[57.1 µM]
O=S1(=O)CCO[C@H]2CCCC[C@@H]2N1Cc1ccccc1F,10%,.,.,.,.,6%
COc1ccc(NC(=O)CCS(=O)(=O)c2nc(-c3cccs3)cc(C(F)(F)F)n2)cc1OC,25µM*,.,.,-24%,.,-5%[2.29 µM]
CC1CCN(c2oc(-c3ccc(OCc4ccccc4Cl)cc3)nc2C#N)CC1,25%,.,.,1%,.,44%
CC1(C)CC(=O)c2cc(C(=O)Nc3ccccc3)c(=O)[nH]c2C1,3%,.,.,.,.,-1%
CCc1nc2ccc(C(=O)NCCc3ccc(OC)c(OC)c3)cc2nc1CC,26%[57.1 µM],2%,-3%,-26%[56.9 µM],9%,1%[57.1 µM]
COc1ccc(-c2nc(CS(=O)CC(=O)NC3CCCCCC3)c(C)o2)cc1 (stereo not drawn),?,1%,2%,13%[11.4 µM],?,3%
O=[N+]([O-])c1ccc(-c2ccn[nH]2)o1,3.5µM*,2%,3%,0%,-4%,2%[57.1 µM]
O=C1NN(c2cccc(Br)c2)C(=O)/C1=C/c1cccs1,-27%,-2%,-13%,-11%,-25%,3%
